Several values for one entry are separate records, joined by “and”; a condition that tells them apart may be missing. Equal values may be shown once. Inconclusive results are not listed. Entries that show only a call come without a potency. Activity calls are given as the source filed them. Unless noted, calls follow the shape of the dose curve; as a rule, active = well fitted curve in the direction sought with a large enough effect; inconclusive = small, poorly fitted or top-dose-only effect, or another doubt; inactive = no such curve, though single readings can be large; an effect the other way counts as inactive or inconclusive.
Assays:
[1] = Cell Viability - Hek293 (AID 427;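 active = compounds whose dose-response curve shows a full or clear partial loss of cell viability, called from curve shape rather than a numeric limit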;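 also: potency is read from the fitted curve at half-maximal effect; cells exposed to compound for 40 hours at 37 °C before reading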); conditions: qHTS
Procedure, shortened: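 AC50 values derive from Hill-modelled concentration-response of ATP-based luminescence, normalized between DMSO-only and 100 uM tamoxifen controls. Cells were exposed in complete culture medium for 40 hr at 37 °C before detection.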

[2] = biological target: Mitogen-activated protein kinase 10 (Mus musculus) (UniProt Q61831); experiment: JNK3 AlphaScreen Assay (AID 530; active = well fitted curve in either direction with a large enough effect, not every such curve was filed as active;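 also: kinase came from lysate of stimulated human HepG2 cells; signal reports phosphorylation of biotinylated GST-cJun 1-79 at Ser73 with 10 µM ATP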); conditions: JNK3 lysate, c-Jun phosphorylation; series mostly up to 57.1 µM
Procedure, shortened: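 qHTS titrations with 15 min compound pre-incubation before adding ATP (10 uM final). Read-out: AlphaScreen of Ser73-phosphorylated biotin-GST-cJun using HepG2 lysate JNK3 activated by IL-1β and TNFα.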

[3] = MultiTox-Fluor Cytotoxicity Assay - LYMP1-001 - Live Cells (AID 947); conditions: LYMP1-001 lymphoblastoid cells, live-cell protease fluorescence viability; series mostly up to 92.2 µM
[4] = Cell Viability - LYMP2-003 (AID 965); conditions: LYMP2-003 lymphoblastoid cell viability; series mostly up to 92.2 µM;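 also: cells exposed to compounds for 24 h before reading; nearly all actives have a fitted effect of over 50% in size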
Procedure, shortened: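 Acute cytotoxicity is scored as a concentration-dependent drop in intracellular ATP, measured by luciferase luminescence in human lymphoblastoid cells treated for 24 hours at 37 C. AC50 values derive from Hill-equation modelling.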

[5] = Cell Viability - LYMP2-005 (AID 967); conditions: LYMP2-005 lymphoblastoid cell viability; series mostly up to 92.2 µM
Procedure, shortened: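 qHTS viability screen in LYMP2-005 cells: 24 h at 37 C with compound, ATP luminescence via CellTiter-Glo, AC50 from Hill curves.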

[6] = Cell Viability - LYMP2-013 (AID 970); conditions: LYMP2-013 lymphoblastoid cells viability; series mostly up to 92.2 µM; also: nearly all actives have a fitted effect of over 55% in size
Procedure, shortened: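 Cytotoxicity is scored as a concentration-dependent drop in intracellular ATP in human lymphoblastoid cells after 24 hr compound exposure at 37 C. ATP is quantified by luciferase luminescence, and AC50 values come from Hill-equation modeling.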

[7] = Cell Viability - LYMP2-008 (AID 980); conditions: LYMP2-008 lymphoblastoid cell viability, qHTS; series mostly up to 92.2 µM; also: nearly all actives have a fitted effect of over 60% in size
Procedure, shortened: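 Cells seeded at 2500/well and rested 5 hr at 37 C; compounds added over a concentration range and incubated 24 hr at 37 C; CellTiter-Glo added, 30 min at room temperature; luminescence read and AC50 fitted with Hill model.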

[8] = Cell Viability - LYMP2-018 (AID 985); conditions: LYMP2-018 lymphoblastoid cells, viability (qHTS); series mostly up to 92.2 µM; also: nearly all actives have a fitted effect of over 50% in size
Procedure, shortened: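 Seed 2500 lymphoblastoid cells per well, incubate 5 hr at 37 C, add compound and incubate 24 hr at 37 C, add CellTiter-Glo, wait 30 min at room temperature, then read luminescence.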

[9] = Cell Viability - LYMP2-022 (AID 987); conditions: LYMP2-022 lymphoblastoid cell viability; series mostly up to 92.2 µM; also: nearly all actives have a fitted effect of over 55% in size
Procedure, shortened: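 Cells were seeded at 2500 per well, rested 5 hr at 37 C, and treated with titrated compounds for 24 hr at 37 C. Cellular ATP was then quantified by luciferase luminescence, and AC50 values were derived from Hill-modelled concentration-response curves.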

[10] = Cell Viability - LYMP1-002 - Assay at 40 hr (AID 994); conditions: LYMP1-002 lymphoblastoid cell viability; series mostly up to 92.2 µM; also: nearly all actives have a fitted effect of over 60% in size
Procedure, shortened: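 Cells are plated at 2500 per well and rested 5 hr at 37 C. Compounds are added and incubated 40 hr at 37 C. CellTiter-Glo reagent is added for 30 min at room temperature before luminescence is read.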

[11] = qHTS assay for small molecule agonists of retinoid X receptor alpha signaling (AID 588544; calls by dose curve); conditions: HEK293T RXRa-UAS-bla, beta-lactamase reporter, 18 h; 530 nm emission
[12] = biological target: Retinoic acid receptor RXR-alpha (Homo sapiens) (UniProt P19793); experiment: as above; conditions: HEK293T RXRa-UAS-bla, beta-lactamase reporter, 18 h; series mostly up to 76.7 µM
[13] = qHTS assay for small molecule antagonists of retinoid X receptor alpha signaling (AID 588546); conditions: HEK293T RXRa-UAS-bla, beta-lactamase ratio, antagonist mode; measured here: W530 green channel, cytotoxicity proxy;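 also: cells stimulated with 9-cis-retinoic acid as agonist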
Procedure, shortened: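 Beta-lactamase reporter inhibition, read as CCF4 fluorescence ratio (ex 405, em 460/530 nm) after 2 h at RT. HEK293T UAS-bla cells, 2500/well, were stimulated with 9-cis-RA at 500 or 100 nM final alongside test compound for 18 h at 37 C.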

[14] = biological target: Thyroid hormone receptor beta (Homo sapiens) (UniProt P10828); experiment: qHTS assay for small molecule antagonists of thyroid hormone receptor beta signaling (AID 588547; active = well fitted inhibition curve with a large enough effect in the signal ratio, with a control signal flat, not every such curve was filed as active; the % refers to the signal ratio;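 also: cells stimulated with 0.4 nM T3 agonist during compound exposure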); conditions: TR-UAS-bla HEK293, beta-lactamase ratio, antagonist mode, 18 h
Procedure, shortened: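 Inhibition of T3-driven (0.4nM final) beta-lactamase reporter activity was measured over 0.59 nM to 92 uM compound after 18 h at 37 C. The cells were GripTite HEK293 TR-UAS-bla in charcoal/dextran-stripped serum, with CCF4 ratio read-out and IC50 from Hill fits.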

[15] = biological target: Voltage-gated inwardly rectifying potassium channel KCNH2 (Homo sapiens) (UniProt Q12809); experiment: qHTS Assay for Small Molecule Inhibitors of the Human hERG Channel Activity (AID 588834); conditions: U2OS BacMam hERG, FluxOR thallium flux fluorescence; series mostly up to 92.2 µM;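 also: U2OS cells transduced with hERG by BacMam; top concentration of the series differs between compounds; lower thallium flux fluorescence means stronger hERG block; nearly all actives have a fitted effect of over 50% in size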
Procedure, shortened: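 Cells were infected with hERG-BacMam virus for 4 hrs at room temperature, grown overnight, then seeded at 2000/well. After dye loading and roughly 10 min compound treatment, thallium influx was triggered and fluorescence recorded.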

[16] = qHTS assay for small molecule disruptors of the mitochondrial membrane potential - 5 hr assay (AID 651755; calls by dose curve; also: nearly all actives have a fitted effect of over 40% in size); conditions: JC-1-type ratio dye; series mostly up to 92.2 µM
Procedure, shortened: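 Membrane-potential dye readout: red aggregate (540 ex/590 em) versus green monomer (490 ex/535 em) fluorescence after 30 min dye loading, following 5 hr compound exposure at 37C of overnight-plated HepG2 cells.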

[17] = biological target: Tumor necrosis factor (Homo sapiens) (UniProt P01375); experiment: qHTS assay to identify small molecules that stimulate Tumor Necrosis Factor-alpha (TNF-alpha) secretion (AID 651757; active = well fitted curve in the direction sought with a large enough effect in the signal ratio; the % refers to the signal ratio); conditions: Human cells, HTRF 665/615 ratio; series mostly up to 92.2 µM
Procedure, shortened: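 Human monocytic THP-1 cells are plated, treated with compound and held at 37 C for 17 hrs. Labeled anti-TNF-alpha antibody mixture is then added; after 3 hr at room temperature, TR-FRET signal reports secreted TNF-alpha.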

[18] = qHTS assay for small molecule activators of the human pregnane X receptor (PXR) signaling pathway (AID 720659; call rule not given here); conditions: DPX-2 HepG2 CYP3A4-luciferase, 24 h; series mostly up to 92.3 µM
[19] = Cellular Toxicity (caspase-3) Renal Proximal Tubule (AID 667); conditions: renal proximal tubule cells; series mostly up to 91.7 µM;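 also: cells exposed to compound for 16 hours at 37 °C before detection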
Procedure, shortened: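 In qHTS format, rat primary proximal tubule cells seeded at 1000 per well are exposed to compounds for 16 hours at 37 °C. An increase in Caspase-Glo 3/7 luminescence indicates caspase activation.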

[20] = biological target: Nuclear receptor subfamily 1 group I member 2 (Rattus norvegicus) (UniProt Q9R1A7); experiment: qHTS assay for small molecule activators of the rat pregnane X receptor (rPXR) signaling pathway (AID 651751; call rule not given here); conditions: rPXR reporter cells, luciferase (One-Glo), 24 h
Chain of Nuclear receptor subfamily 1 group I member 2 (Rattus norvegicus) (Q9R1A7 whole entry, looked up): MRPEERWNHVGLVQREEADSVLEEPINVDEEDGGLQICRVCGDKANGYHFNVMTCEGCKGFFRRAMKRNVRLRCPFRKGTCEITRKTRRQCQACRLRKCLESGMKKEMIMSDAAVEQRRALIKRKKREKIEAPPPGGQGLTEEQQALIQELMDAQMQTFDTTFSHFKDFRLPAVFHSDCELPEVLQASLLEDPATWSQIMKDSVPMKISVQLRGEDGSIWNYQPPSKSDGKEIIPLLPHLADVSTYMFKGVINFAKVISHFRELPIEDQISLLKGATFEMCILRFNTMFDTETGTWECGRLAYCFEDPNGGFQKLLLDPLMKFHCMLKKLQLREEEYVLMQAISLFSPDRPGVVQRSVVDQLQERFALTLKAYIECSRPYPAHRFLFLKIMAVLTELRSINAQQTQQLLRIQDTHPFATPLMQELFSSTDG

Chain of Retinoic acid receptor RXR-alpha (Homo sapiens) (P19793 whole entry, looked up): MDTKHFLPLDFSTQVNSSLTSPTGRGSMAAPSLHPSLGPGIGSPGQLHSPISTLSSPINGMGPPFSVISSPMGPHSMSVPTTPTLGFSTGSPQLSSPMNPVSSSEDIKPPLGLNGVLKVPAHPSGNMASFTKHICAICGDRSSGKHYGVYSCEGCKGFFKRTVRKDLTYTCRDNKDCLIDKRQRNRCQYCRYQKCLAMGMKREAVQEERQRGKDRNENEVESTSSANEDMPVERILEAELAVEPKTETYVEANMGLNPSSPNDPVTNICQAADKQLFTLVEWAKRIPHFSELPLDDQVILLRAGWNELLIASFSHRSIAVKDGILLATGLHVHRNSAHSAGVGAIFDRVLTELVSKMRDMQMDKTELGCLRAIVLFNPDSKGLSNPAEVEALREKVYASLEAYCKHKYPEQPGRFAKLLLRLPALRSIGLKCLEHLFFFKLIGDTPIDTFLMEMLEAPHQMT
Chain of Voltage-gated inwardly rectifying potassium channel KCNH2 (Homo sapiens) (Q12809 whole entry, looked up): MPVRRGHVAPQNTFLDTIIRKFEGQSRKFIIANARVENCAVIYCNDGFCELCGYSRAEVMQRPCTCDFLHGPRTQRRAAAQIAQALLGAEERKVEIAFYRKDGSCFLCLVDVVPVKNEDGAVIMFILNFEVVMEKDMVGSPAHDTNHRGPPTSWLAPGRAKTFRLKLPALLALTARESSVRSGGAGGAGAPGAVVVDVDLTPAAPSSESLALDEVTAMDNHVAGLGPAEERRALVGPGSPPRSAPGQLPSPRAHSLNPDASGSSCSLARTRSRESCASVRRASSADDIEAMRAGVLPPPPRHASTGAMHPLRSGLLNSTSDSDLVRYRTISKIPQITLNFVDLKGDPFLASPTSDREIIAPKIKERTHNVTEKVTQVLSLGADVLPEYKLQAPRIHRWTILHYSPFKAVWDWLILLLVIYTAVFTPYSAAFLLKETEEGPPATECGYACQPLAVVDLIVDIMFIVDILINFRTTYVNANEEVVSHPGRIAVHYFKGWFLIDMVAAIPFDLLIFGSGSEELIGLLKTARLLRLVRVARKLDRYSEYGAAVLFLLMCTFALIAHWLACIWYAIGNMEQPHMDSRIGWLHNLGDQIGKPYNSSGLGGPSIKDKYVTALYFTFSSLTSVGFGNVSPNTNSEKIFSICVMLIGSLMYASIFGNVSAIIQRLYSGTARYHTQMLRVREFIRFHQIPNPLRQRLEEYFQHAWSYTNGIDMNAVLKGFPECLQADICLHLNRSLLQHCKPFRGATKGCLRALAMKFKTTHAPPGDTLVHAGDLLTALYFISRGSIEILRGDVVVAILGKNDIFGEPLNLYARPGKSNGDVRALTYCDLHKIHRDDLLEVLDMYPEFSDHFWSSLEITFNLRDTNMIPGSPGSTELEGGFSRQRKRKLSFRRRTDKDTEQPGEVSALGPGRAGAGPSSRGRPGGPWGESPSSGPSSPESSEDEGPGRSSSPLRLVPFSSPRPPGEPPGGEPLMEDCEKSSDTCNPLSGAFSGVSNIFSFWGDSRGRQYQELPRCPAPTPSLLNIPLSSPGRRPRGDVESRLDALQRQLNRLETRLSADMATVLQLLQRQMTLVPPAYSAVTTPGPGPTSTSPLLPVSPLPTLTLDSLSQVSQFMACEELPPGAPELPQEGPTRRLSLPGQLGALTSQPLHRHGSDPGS
Chain of Tumor necrosis factor (Homo sapiens) (P01375 whole entry, looked up): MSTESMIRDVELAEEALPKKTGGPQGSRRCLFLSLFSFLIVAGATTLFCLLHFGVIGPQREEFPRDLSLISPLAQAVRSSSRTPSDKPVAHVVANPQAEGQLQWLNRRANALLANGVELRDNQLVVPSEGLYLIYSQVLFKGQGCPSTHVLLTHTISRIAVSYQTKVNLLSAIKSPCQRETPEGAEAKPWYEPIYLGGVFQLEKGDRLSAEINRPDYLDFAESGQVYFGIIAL
Chain of Thyroid hormone receptor beta (Homo sapiens) (P10828 whole entry, looked up): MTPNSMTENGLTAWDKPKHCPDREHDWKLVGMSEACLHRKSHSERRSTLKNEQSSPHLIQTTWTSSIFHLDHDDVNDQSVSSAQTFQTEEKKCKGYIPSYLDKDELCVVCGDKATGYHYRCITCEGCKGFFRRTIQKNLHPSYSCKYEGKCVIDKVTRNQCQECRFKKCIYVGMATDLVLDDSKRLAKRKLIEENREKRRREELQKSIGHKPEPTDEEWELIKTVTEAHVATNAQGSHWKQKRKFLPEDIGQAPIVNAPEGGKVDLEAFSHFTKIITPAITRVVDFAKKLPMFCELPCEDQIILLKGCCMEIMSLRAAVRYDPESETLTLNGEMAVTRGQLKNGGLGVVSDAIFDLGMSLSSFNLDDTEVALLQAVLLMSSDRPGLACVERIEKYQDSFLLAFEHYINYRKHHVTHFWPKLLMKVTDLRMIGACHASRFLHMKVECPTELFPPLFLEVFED

Row | Structure (SMILES) | Potency [1] | Potency [2] | outcome [3] | Potency [4] | Potency [5] | Potency [6] | Potency [7] | Potency [8] | Potency [9] | Potency [10] | max response [11] | outcome [12] | max response [13] | activity change % (negative = inhibition) [14] | Potency [15] | Potency [16] | outcome [17] | outcome [18] | outcome [19] | max response [20]
1 | Cc1ccc(N)cc1Cl | > 92 µM (inactive) | inactive | inactive | inactive | inactive | inactive | inactive | inactive | inactive | inactive | -18.1% | inactive | -6.83% | -8.08% (inactive) | inactive | inactive | inactive | inactive |  | 
2 | CN=C=O | > 92 µM (inactive) | inactive | inactive | inactive |  | inactive | inactive | inactive | inactive | inactive | -13% | inactive | -1.71% | -7.41% (inactive) | inactive | inactive | inactive | inactive | inactive | 8.83% (inactive)
3 | NC1CCC(CC2CCC(N)CC2)CC1 (stereo not drawn) | > 92 µM (inactive) | inactive | inactive | inactive | inactive | inactive | inactive | inactive | inactive | inactive | 8.4% | inactive | 2.2% and -10.5% | 7.19% (inactive) | inactive | inactive | inactive | inactive | inactive | 5.41% (inactive) and 4.82% (inactive)
4 | Cl/C=C/CCl | > 92 µM (inactive) | inactive | inactive | inactive | inactive | inactive | inactive | inactive | inactive | inactive | -6.27% | inactive | 3.06% | -4.73% (inactive) | inactive | inactive | inactive | inactive | inactive | -4.52% (inactive)
5 | O=C(O)C(Cl)(Cl)Br | > 92 µM (inactive) | inactive | inactive | inactive | inactive | inactive | inactive | inactive | inactive |  | -15.6% |  | 1.14% | -3.52% (inactive) | inactive | inactive | inactive | inactive | inactive | 3.3% (inactive)
6 | CNC(=O)O/N=C/C(C)(C)S(C)=O (stereo not drawn) | > 92 µM (inactive) | inactive | inactive | inactive | inactive | inactive | inactive | inactive | inactive | inactive | -20.3% and 7.58% | inactive | -10.1% and 0.325% | 6.05% (inactive) and 1.68% (inactive) | inactive | inactive | inactive | inactive |  | 6.61% (inactive) and 1.92% (inactive)
7 | O=C(O)c1cc(Cl)ccc1Cl | > 92 µM (inactive) | inactive | inactive | inactive | inactive | inactive | inactive | inactive | inactive | inactive | -6.74% | inactive | -9.46% | 12.5% (inactive) | inactive | inactive | inactive | inactive | inactive | -1.07% (inactive)
8 | CC(C)(Cl)Cl | > 92 µM (inactive) | inactive | inactive |  | inactive | inactive | inactive | inactive | inactive | inactive | -10.7% | inactive | -1.69% | -3.24% (inactive) | inactive | inactive | inactive | inactive |  | -1.57% (inactive)
9 | CCCCOC(=O)c1ccccc1N | > 92 µM (inactive) | inactive | inactive |  | inactive | inactive | inactive | inactive | inactive | inactive | -10.9% | inactive | -0.876% |  | inactive | inactive | inactive | inactive | inactive | -1.8% (inactive)
10 | CN(C)c1ccccc1 | > 92 µM (inactive) | inactive | inactive | inactive | inactive | inactive | inactive | inactive | inactive | inactive | -3.38% | inactive | 5.14% | -1.14% (inactive) | inactive | inactive | inactive | inactive | inactive | -6.91% (inactive)
11 | Cl/C=C\Cl | > 92 µM (inactive) | inactive | inactive | inactive | inactive | inactive | inactive | inactive | inactive | inactive | -20.4% | inactive | -4.97% | 0.348% (inactive) | inactive |  | inactive | inactive | inactive | 3.59% (inactive)
12 | C=CCBr | > 92 µM (inactive) | inactive | inactive | inactive | inactive | inactive | inactive | inactive | inactive | inactive | -11.7% | inactive | -4.43% | -19.2% (inactive) | inactive | inactive | inactive | inactive | inactive | 1.14% (inactive)
13 | CCCCCCCCCCCOC(=O)c1ccccc1C(=O)OCCCCCCCCCCC | > 92 µM (inactive) | inactive | inactive | inactive | inactive | inactive | inactive | inactive | inactive | inactive | -1.51% | inactive | 5.25% |  | inactive | inactive | inactive |  |  | 1.44% (inactive)
14 | O=C(O)CBr | > 92 µM (inactive) | inactive | inactive | inactive | inactive | inactive | inactive | inactive | inactive | inactive | -13.9% | inactive | -7.96% | 11.6% (inactive) | inactive | inactive | inactive | inactive | inactive | 2.42% (inactive)
15 | CC(C)(C)OOC(=O)c1ccccc1 | > 92 µM (inactive) | inactive |  |  | inactive | inactive | inactive | inactive | inactive | inactive | 3.54% and -7.62% | inactive | -18.8% and -11.9% | 11.4% (inactive) | inactive | inactive | inactive | inactive | inactive | 2.87% (inactive) and -0.927% (inactive)
16 | Nc1ncc([N+](=O)[O-])s1 | > 92 µM (inactive) | inactive | inactive | inactive | inactive | inactive | inactive | inactive | inactive | inactive | 0.224% | inactive | -7.58% | -7.23% (inactive) | inactive | inactive | inactive | inactive | inactive | -6.92% (inactive)
17 | Oc1c(Cl)cccc1Cl | > 92 µM (inactive) | inactive | inactive | inactive | inactive | inactive | inactive | inactive | inactive | inactive | 9.22% | inactive | -9.58% | -18.9% (inactive) |  | inactive | inactive | inactive | inactive | 5.06% (inactive)
18 | N#CCc1ccccc1 | > 92 µM (inactive) | inactive | inactive | inactive | inactive | inactive | inactive | inactive | inactive | inactive | -3.72% | inactive | -0.865% | 23.1% (inactive) | inactive | inactive | inactive | inactive | inactive | 1.21% (inactive)

Source: PubChem BioAssay (NCATS)
